# Results reported in PubChem BioAssay (Tox21).
# A number with no mark means an inactive call. A call without a number means that no potency is given here. Active and inactive are the calls of the source. Unless noted, the call rests on the fitted dose curve.
# Molecular target: Thyrotropin-releasing hormone receptor (Homo sapiens) (UniProt P34981)
# Assay: qHTS assay to identify small molecule antagonists of the thyrotropin-releasing hormone receptor (TRHR) signaling pathway (AID 1346877; active means well fitted inhibition curve with a large enough effect in the repeat runs, not every such curve was filed as active)
# Settings: TRHR-HEK293, TRH-induced calcium fluorescence, antagonist mode; series mostly up to 51.3 µM
# In short: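 In this cell-based calcium flux format, HEK293 cells expressing TRHR received test compound for 5 min before the agonist TRH (1 nM final). Dye loading lasted 2 h at 37 °C.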
# Sequence of Thyrotropin-releasing hormone receptor (Homo sapiens) (P34981 whole entry, looked up): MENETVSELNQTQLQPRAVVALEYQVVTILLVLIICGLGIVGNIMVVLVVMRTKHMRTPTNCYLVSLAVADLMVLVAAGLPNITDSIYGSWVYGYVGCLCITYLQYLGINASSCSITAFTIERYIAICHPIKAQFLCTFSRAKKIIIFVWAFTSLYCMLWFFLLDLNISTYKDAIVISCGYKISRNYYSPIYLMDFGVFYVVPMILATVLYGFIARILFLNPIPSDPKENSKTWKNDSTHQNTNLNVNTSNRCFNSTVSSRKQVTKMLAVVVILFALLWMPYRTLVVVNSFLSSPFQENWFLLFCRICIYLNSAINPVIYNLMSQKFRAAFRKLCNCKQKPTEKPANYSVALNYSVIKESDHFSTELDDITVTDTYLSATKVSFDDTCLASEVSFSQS
Structure (SMILES),Potency,"activity, negative = inhibition"
Clc1ccc(C(Cn2ccnc2)OCc2ccc(Sc3ccccc3)cc2)c(Cl)c1 (centres undefined),inactive,
O=CC=C(c1ccccc1)c1ccccc1,inactive,
O=C(c1ccc(O)cc1O)c1ccc(O)cc1O,inactive,
CCC1OCC(COc2ccc(Oc3ccccc3)cc2)O1 (centres undefined),inactive,
Cc1nc(-c2ccc3c(c2)CCN(CCC2CCC(NC(=O)/C=C/c4ccc(F)cc4)CC2)CC3)no1 (centres undefined),inactive,
O=C(Oc1ccccc1)c1ccccc1C(=O)Oc1ccccc1,inactive,
C[C@H]1[C@H]2CC[C@H]3[C@@H]4CC=C5C[C@@H](N(C)C)CC[C@]5(C)[C@H]4CC[C@]23CN1C,inactive,
Cc1c(C)c2c(c(C)c1O)CCC(C)(COc1ccc(CC3SC(=O)NC3=O)cc1)O2 (centres undefined),inactive,
CCCCCCCCCCC=O,inactive,
CSc1cnc(C)cn1,inactive,
Cc1cccc(N(C)C(=S)Oc2ccc3c(c2)C2CCC3C2)c1 (centres undefined),inactive,
COC(=O)c1cc(Cl)ccc1OC,inactive,
CCOC(=O)O[C@]1(C(=O)OCCl)CC[C@H]2[C@@H]3CCC4=CC(=O)C=C[C@]4(C)[C@H]3[C@@H](O)C[C@@]21C,inactive,
Cc1cc(O)c(Cl)c(C)c1Cl,inactive,
C[n+]1cc2c3c(ccc2c2ccc4cc5c(cc4c21)OCO5)OCO3,,3.07% [at 10.5 µM]
CCCCN1CCCC[C@H]1C(=O)Nc1c(C)cccc1C,inactive,
COc1cccc(N)c1,inactive,
COc1ccc(-c2ccc3cc(C(=O)O)ccc3c2)cc1C12CC3CC(CC(C3)C1)C2,inactive,
Oc1ccc(N=Nc2ccccc2)cc1,inactive,
CCC(N)(CO)CO,inactive,
CN(C)CCCOC1(Cc2ccccc2)CCCCCC1,inactive,
CCc1oc2ccccc2c1C(=O)c1cc(Br)c(O)c(Br)c1,inactive,
CCCCCCCCCCCCCCCC(=O)OC[C@H](O)[C@H]1OC(=O)C(O)=C1O,inactive,
O=C(NO)C1(NS(=O)(=O)c2ccc(Oc3ccc(F)cc3)cc2)CCOCC1,inactive,
Cc1c(C)c2c(c(C)c1OC(=O)CCC(=O)O)CC[C@@](C)(CCC[C@H](C)CCC[C@H](C)CCCC(C)C)O2,inactive,
NNC(=O)c1cccc(C(=O)NN)c1,inactive,

# Molecular target: Thyrotropin-releasing hormone receptor (Homo sapiens) (UniProt P34981)
# Assay: qHTS assay to identify small molecule agonists of the thyrotropin-releasing hormone receptor (TRHR) signaling pathway (AID 1346891)
# Settings: TRHR-HEK293 calcium fluorescence, agonist mode; series mostly up to 57.6 µM
# In short: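 Agonist-mode calcium mobilisation screen: TRHR-transfected HEK293 cells cultured overnight (18 h), dye-loaded for 2 h at 37 °C, exposed to compounds, and monitored by fluorescence for 3 min.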
Structure (SMILES),Potency,activation
Clc1ccc(C(Cn2ccnc2)OCc2ccc(Sc3ccccc3)cc2)c(Cl)c1 (centres undefined),inactive,
O=CC=C(c1ccccc1)c1ccccc1,inactive,
O=C(c1ccc(O)cc1O)c1ccc(O)cc1O,inactive,
CCC1OCC(COc2ccc(Oc3ccccc3)cc2)O1 (centres undefined),inactive,
Cc1nc(-c2ccc3c(c2)CCN(CCC2CCC(NC(=O)/C=C/c4ccc(F)cc4)CC2)CC3)no1 (centres undefined),inactive,
O=C(Oc1ccccc1)c1ccccc1C(=O)Oc1ccccc1,inactive,
C[C@H]1[C@H]2CC[C@H]3[C@@H]4CC=C5C[C@@H](N(C)C)CC[C@]5(C)[C@H]4CC[C@]23CN1C,inactive,
Cc1c(C)c2c(c(C)c1O)CCC(C)(COc1ccc(CC3SC(=O)NC3=O)cc1)O2 (centres undefined),inactive,
CCCCCCCCCCC=O,inactive,
CSc1cnc(C)cn1,inactive,
Cc1cccc(N(C)C(=S)Oc2ccc3c(c2)C2CCC3C2)c1 (centres undefined),inactive,
O=c1cccccc1O,inactive,
COC(=O)c1cc(Cl)ccc1OC,inactive,
CCOC(=O)O[C@]1(C(=O)OCCl)CC[C@H]2[C@@H]3CCC4=CC(=O)C=C[C@]4(C)[C@H]3[C@@H](O)C[C@@]21C,inactive,
Cc1cc(O)c(Cl)c(C)c1Cl,inactive,
C[n+]1cc2c3c(ccc2c2ccc4cc5c(cc4c21)OCO5)OCO3,,2.25% [at 11.8 µM]
CCCCN1CCCC[C@H]1C(=O)Nc1c(C)cccc1C,inactive,
COc1cccc(N)c1,inactive,
COc1ccc(-c2ccc3cc(C(=O)O)ccc3c2)cc1C12CC3CC(CC(C3)C1)C2,inactive,
Oc1ccc(N=Nc2ccccc2)cc1,inactive,
CCC(N)(CO)CO,inactive,
O=C1C=CC(=O)N1c1ccc(Cc2ccc(N3C(=O)C=CC3=O)cc2)cc1,inactive,
CN(C)CCCOC1(Cc2ccccc2)CCCCCC1,inactive,
CCc1oc2ccccc2c1C(=O)c1cc(Br)c(O)c(Br)c1,inactive,
CCCCCCCCCCCCCCCC(=O)OC[C@H](O)[C@H]1OC(=O)C(O)=C1O,inactive,
O=C(NO)C1(NS(=O)(=O)c2ccc(Oc3ccc(F)cc3)cc2)CCOCC1,inactive,
Cc1c(C)c2c(c(C)c1OC(=O)CCC(=O)O)CC[C@@](C)(CCC[C@H](C)CCC[C@H](C)CCCC(C)C)O2,inactive,
NNC(=O)c1cccc(C(=O)NN)c1,inactive,
